Hits are enriched below; roughly 5.6% of the tested compounds scored in any of these assays.
PfGluPho inh – PfG6PD enzyme inhibitors, primary screen, biochemical, fluorescence intensity, uHTS | 0.78% of 350,000 active | PfGluPho enzyme, NADPH resazurin-diaphorase fluorescence | inhibition, % at 20 µM | glucose-6-phosphate dehydrogenase-6-phosphogluconolactonase (Plasmodium falciparum 3D7);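 active = inhibition reaching at least a set limit at 20 µM in the primary screen, cut at about 59% in these data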
PfM18AAP inh-1 – PfM18AAP inhibitors, malaria aminopeptidase, primary screen, biochemical, QFRET, recombinant enzyme; 1.2% of 290,000 active; inhibition, % at 7.35 µM; M18 aspartyl aminopeptidase (Plasmodium falciparum 3D7); H-Glu-NHMec fluorogenic cleavage;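 active = inhibition above the campaign mean inhibition over all tested compounds plus 3 SD, cut at about 28% in these data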
PHOSPHO1 inh – PubChem AID 1565; Phosphoethanolamine/phosphocholine phosphatase (Homo sapiens), Q8TCT1; 1.1% of 290,000 active; recombinant PHOSPHO1, absorbance phosphatase assay; inhibition, % at 13.3 µM; in the data active = inhibition above about 60%
Cardio protect – cardioprotection against H2O2-induced cell death, primary screen, uHTS, H9c2 cells, ATPLite luminescence; H9c2 cardiomyocytes, H2O2 injury protection, 2 h; protection from H2O2 cell death, % at 20 µM; 0.63% of 360,000 active; AID 588492, 2011;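 active = compounds giving at least 50% protection of heart cells from peroxide-induced death in the single-dose screen, raw or plate-pattern-corrected value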
ALR inh – inhibitors of human ALR sulfhydryl oxidase, primary screen, biochemical, H2O2 detection, HRP-luminol luminescence, single point | purified ALR, DTT oxidation | FAD-linked sulfhydryl oxidase ALR (Homo sapiens), P55789 | inhibition, % (test concentration not listed) | 3.8% of 290,000 active;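 active = mean replicate inhibition above about 79%, with every replicate also reaching it, limit read from the data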
Target sequence (P55789 whole entry, looked up): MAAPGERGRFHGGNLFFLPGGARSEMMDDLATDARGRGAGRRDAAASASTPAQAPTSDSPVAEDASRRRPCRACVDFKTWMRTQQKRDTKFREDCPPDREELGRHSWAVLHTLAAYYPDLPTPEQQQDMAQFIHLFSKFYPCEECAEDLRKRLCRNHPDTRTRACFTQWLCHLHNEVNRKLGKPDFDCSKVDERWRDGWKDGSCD
PfM18AAP inh-2 – PfM18AAP inhibitors, malaria aminopeptidase, confirmation, biochemical, QFRET, recombinant enzyme, triplicate. 28% of 2,400 active. AID 2170, 2009. shares compounds with PfM18AAP inh-1. H-Glu-NHMec fluorogenic cleavage. inhibition, % at 7.35 µM;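 active = mean inhibition over replicate wells above the hit cutoff set for the earlier primary screen, cut at about 29% in these data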
CTSL1 confirm – cathepsin L1 inhibitors, retest, confirmation, counter-screen for PFM18AAP inhibitor project, biochemical, QFRET, triplicate. AID 2178, 2009. purified cathepsin L1, Z-Leu-Arg-MCA fluorescence. 2,400 tested, under 10 active. inhibition, % at 5.96 µM. shares compounds with PfM18AAP inh-1;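 active = average inhibition across replicates above the hit cutoff set in the earlier primary screen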
Hits are given with their value; – = inactive; · = no result shown.

SMILES	PfGluPho inh	PfM18AAP inh-1	PHOSPHO1 inh	Cardio protect	ALR inh	PfM18AAP inh-2	CTSL1 confirm
CC1=NNC(=O)/C1=C\c1cn(-c2ccccc2)nc1-c1ccc(F)cc1	–	39	–	–	·	64	–
Cc1ccc(/C=N/NC(=O)c2cccc(NC(=O)c3ccccc3C)c2)o1	–	–	–	–	–	·	·
CN1CCN(CCNC(=O)c2ccc3nc(-c4ccc(F)cc4)c(-c4ccc(F)cc4)nc3c2)CC1	–	–	–	–	–	·	·
CC(=O)NC1=NC(=O)/C(=C/c2cc(C)n(-c3cccc(C(=O)O)c3)c2C)S1	–	33	–	–	·	–	–
O=C(NNc1nc2ccccc2s1)c1ccc(F)cc1	–	32	–	–	·	–	–
CC(C)Cc1nnc(NC(=O)CSc2ncn[nH]2)s1	–	38	–	–	–	40	–
O=C(CNC(=O)c1ccco1)OCC(=O)c1ccc(Cl)cc1	–	–	–	–	·	·	·
COc1ccc2nc(Nc3sc4c(c3C(N)=O)CCCC4)sc2c1	67	42	–	–	–	–	–
CCOC(=O)c1ccc(-c2c(-c3ccccc3OC)oc3ccccc23)cc1F	–	·	·	–	–	·	·
CCN(CC)S(=O)(=O)c1ccc(N/N=C/c2cc(OC)ccc2O)nc1	–	57	–	–	·	–	–
O=C(NNc1nc2c(F)cc(F)cc2s1)c1ccccc1	–	39	–	–	–	–	–
COc1cccc(C2C(C#N)=C(N)OC3=C2C(=O)CC(c2ccco2)C3)c1OCc1ccc(F)cc1 (stereo not given)	–	35	–	–	–	–	–
O=C1CC(c2ccccc2)=NN1c1nc(-c2ccccc2)cs1	–	33	–	–	·	–	–
CC(C)N1C(=O)NC2NC(=O)N(C(C)C)C21 (stereo not given)	·	·	·	–	·	·	·
Cc1ccc(OCC(=O)OCC(=O)c2ccccc2)cc1C	–	–	–	–	–	·	·
Cc1nc(N2C(=O)C(=O)/C(=C(/O)c3ccccc3)C2c2ccco2)sc1C (stereo not given)	–	38	–	–	–	–	–
COc1ccc2oc(=O)c(-c3nnc(NCc4ccco4)s3)cc2c1	–	40	–	–	–	–	–
COc1ccc(N2CCN(C(=O)CS(=O)Cc3nc(-c4ccc(OC)c(OC)c4)oc3C)CC2)cc1 (stereo not given)	–	–	–	–	–	·	·
C/C(=N/NC(=O)c1cc(O)c(O)c(O)c1)c1ccc([N+](=O)[O-])cc1	–	50	–	–	·	–	–
O=C(CNCC1CCCO1)NCc1ccco1 (stereo not given)	–	–	–	–	–	·	·
Cc1ccc(N/C=C(\C2OC(=O)c3ccccc32)[N+](=O)[O-])c(C)c1 (stereo not given)	–	51	–	–	–	–	–
NC(=O)Cc1c[nH]c2cccc(O)c12	–	47	–	–	–	–	–
O=C(O)Cn1cc(/C=N/Nc2ccc([N+](=O)[O-])cn2)c2ccccc21	–	53	–	–	99	–	–
CCOC(=O)C1CCCN(CC(O)COCc2ccccc2OC)C1 (stereo not given)	–	–	–	–	–	·	·
S=c1[nH]cc(-c2ccc(Cl)cc2)n1Cc1ccccc1	–	–	–	–	–	·	·
SMILES	PfGluPho inh	PfM18AAP inh-1	PHOSPHO1 inh	Cardio protect	ALR inh	PfM18AAP inh-2	CTSL1 confirm
Cc1ccc(NC(=O)Nn2cnnc2)cc1Cl	–	69	–	–	–	54	–
CCOC(=O)c1ccc2c(c1)nc(SCC(=O)N1CCCCC1)n2CC	–	–	–	–	–	·	·
CC(=O)N1CCc2c(sc(NC(=O)C3CC3)c2-c2nc3ccccc3s2)C1	–	34	–	–	–	–	–
CCOC(=O)N1CCN(C(=O)c2oc3ccc(S(=O)(=O)N(CC)CC)cc3c2C)CC1	–	–	–	–	–	·	·
CCC1(c2ccccc2)SC(N)=NC1=O (stereo not given)	–	·	·	–	·	·	·
CCn1c(-c2cc(C3CC3)nc3ccccc23)n[nH]c1=S	–	–	–	–	–	·	·
